The results in this text go back to PubChem BioAssay AID602179 (National Center for Advancing Translational Sciences (NCATS), 2012).

The campaign covered roughly 390,000 compounds. About 360 (0.092%) were called active. Calls come from the whole dose curve; as a rule, active = well fitted inhibition curve with a large enough effect; inconclusive = small, poorly fitted or top-dose-only effect; inactive = no such curve, though single readings can be large or run the other way. Only a selection was taken, and actives are over-represented in it overall.
Potency is the fitted concentration of half-maximal effect.

Chain of Isocitrate dehydrogenase [NADP] cytoplasmic (Homo sapiens) (O75874 whole entry R132H, stated change not applied, canonical isoform): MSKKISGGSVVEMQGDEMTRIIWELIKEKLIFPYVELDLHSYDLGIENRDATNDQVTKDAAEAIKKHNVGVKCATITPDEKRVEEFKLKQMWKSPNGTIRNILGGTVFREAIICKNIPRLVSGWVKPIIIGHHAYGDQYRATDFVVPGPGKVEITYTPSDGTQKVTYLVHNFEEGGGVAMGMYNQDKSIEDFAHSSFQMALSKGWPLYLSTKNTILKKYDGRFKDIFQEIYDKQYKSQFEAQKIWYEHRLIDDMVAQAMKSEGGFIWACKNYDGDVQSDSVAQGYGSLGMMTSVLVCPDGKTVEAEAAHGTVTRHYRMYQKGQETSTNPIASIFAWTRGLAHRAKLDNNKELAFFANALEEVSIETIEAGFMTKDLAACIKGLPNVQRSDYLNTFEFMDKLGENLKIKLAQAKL

This test concerns the target Isocitrate dehydrogenase [NADP] cytoplasmic (Homo sapiens) (UniProt O75874). In words: qHTS for Inhibitors of mutant isocitrate dehydrogenase 1 (IDH1): qHTS. Note: nearly all actives have a fitted effect of over 65% in size. The settings on record: IDH1-R132H enzyme, NADPH consumption, diaphorase/resazurin fluorescence; series mostly up to 76.6 µM; activity change, negative = inhibition: at the top concentration. An excerpt: Unbiased genomic sequencing for 22 glioma genomes found recurrent mutation of isocitrate dehydrogenase 1 (IDH1) on chromosome 2q33-a gene encoding the cytosolic isoform of IIDH1associated with the tricarboxylic acid cycle (TCA) that catalyzes the oxidative decarboxylation of isocitrate, yielding alpha-ketoglutarate and CO2 via NADP+ to NADPH conversion. Subsequent studies confirmed the recurrent IDH mutations in up to 70% of secondary gliomas and in 10% of AML cases. […] This in effect defines IDH1 as an oncogene, and provides an extraordinary opportunity to discover chemical probes against mutant IDH1 that may translate into much needed new therapies for glioma and AML patients. […] NIH Chemical Genomics Center [NCGC] NIH Molecular Libraries Probe Centers Network [MLPCN] MLPCN Grant: DA032129 Assay Submitter (PI): Lenny Dang, Agios Pharmaceuticals
IDH1-R132H (0.5 ug/mL) was dispensed into black, solid-bottom 1536-well plates at 3 uL/well in 20 mM Tris-HCl (pH 7.5), 150 mM NaCl, 10 mM MgCl2, 4 mM beta-ME, and 0.05% protease-free BSA. Then, 23 nL of compounds or DMSO were delivered to each well using a pin tool. A pre-read was run on the Viewlux to identify fluorescent compounds (540 nm excitation filter, 598 nm emission filter, bodipy mirror and 2 second exposure). After 30 minutes of incubation with compound, 3 uL of substrate mix were dispensed (0.016 mM NADPH, 2 mM alpha-KG, 20 mM Tris-HCl (pH 7.5), 150 mM NaCl, 10 mM MgCl2, and 0.05% protease-free BSA). Plates were spun for 1 min at 1000xg and incubated at room temperature for 80 min. Then 1.5 uL of each detection reagent component for the coupling system were added (0.12 mg/mL diaphorase and 0.072 mM resazurin, each in 20 mM Tris-HCl (pH 7.5), 150 mM NaCl, 10 mM MgCl2, and 0.05% protease-free BSA ) The protein, substrate and two detection components were maintained at 4 °C throughout the screen. Additionally, the substrate and resazurin reagents were protected from light. The plates were measured on an Envision plate reader for fluorescence signal using a 540 nm excitation filter and 590 nm emission filter with 10 flashes. 1x and 0x (no-enzyme) IDH1-R132H enzyme control were used to normalize %Activity of identified inhibitors; 0x enzyme values corresponded to 100% Activity (full inhibition), while 1x IDH1-R132H enzyme values were used to normalize 0%Activity (no inhibition). Concentration-response curves were fitted to the signals arising from the resulting fluorescence. The concentration-effect curves were then classified based on curve quality (r2), response magnitude and degree of measured activity, and compounds were subsequently categorized based on their curve class. […] Keywords: isocitrate dehydrogenase, IDH1, IDH1-R132H, MLSMR, MLPCN, NIH Roadmap, qHTS, NCGC
A general note: qHTS replaces the single test concentration by a dilution series.
Regarding `CCOc1ccc(NC(=O)C(=O)NCCc2csc3nc(-c4ccccc4F)nn23)cc1`, the “activity change, negative = inhibition” value was -15.9% (inactive). Consider `Cc1ccc2nc(/C(C#N)=C/c3ccc(-c4ccc(C(=O)OC(C)C)cc4)o3)[nH]c2c1`, for which the “activity change, negative = inhibition” value is -13% (inactive).

As to `CCOc1cccc(C(=O)Nc2nnc(S(=O)(=O)N(C)c3ccc(C)cc3)s2)c1`, the “activity change, negative = inhibition” value is 0% (inactive).

Regarding `O=C1Cc2cc(S(=O)(=O)Nc3ccc(OC(F)(F)F)cc3)cc3c2N1CCC3`, the “activity change, negative = inhibition” value was 9.9% (inactive). Same read-out and setting: the same measure for `O=C(Cn1c(=O)nc(-c2ccccc2)c2cc(Cl)ccc21)NCc1ccc(Cl)cc1`: -8.72% (inactive). As to `COc1cc(-c2c(-c3ccc4c(c3)OCO4)noc2C)ccc1F`, the “activity change, negative = inhibition” value was 11% (inactive). Still for that read-out and setting: the same measure for `CN(C)c1ccc(C(CNS(=O)(=O)c2cc(F)ccc2F)N2CCOCC2)cc1` (configuration not stated): 0% (inactive). Still for that read-out and setting: for `Cc1ccc(NC(=O)CSc2nnc3[nH]c(=O)cc(C)n23)cc1Cl` the value was -5.19% (inactive); for `O=C(Nc1ccccc1Br)c1cc(CN2CCCC2)on1`, 18.6% (inactive). On to `CCCCOc1ccc(CN2C(=O)C(=O)c3cc(Br)cc(C)c32)cc1OC`, for which the Potency was 28.2 µM (active). On to `CSc1ccc(C2c3c(oc4ccccc4c3=O)C(=O)N2CCCN2CCOCC2)cc1` (configuration not stated), for which the “activity change, negative = inhibition” value was -26.3% (inactive).

Take `COC(=O)c1c(-c2ccsc2)oc2ccc(-c3cc(OC)c(OC)c(OC)c3)cc12`: the “activity change, negative = inhibition” value is 18.5% (inactive). `Cc1ccc(-c2nnc(Nc3cccc(Br)c3)c3ccccc23)cc1S(=O)(=O)NCC1CCCO1` (configuration not stated): the “activity change, negative = inhibition” value was -14.4% (inactive). `CCN(CC)C(=O)CSc1nc2ccsc2c(=O)n1Cc1ccccc1Cl`: the “activity change, negative = inhibition” value is 8.23% (inactive). Same read-out and setting: the same measure for `CCCn1c(NCc2ccccc2F)nc2ccccc21`: 17.3% (inactive).

For `CC(C)c1ccc(Cn2c(COc3ccccc3)nc3ccccc32)cc1`, the “activity change, negative = inhibition” value was -0.67% (inactive).

Consider `CCOc1ccc(NC(=O)c2cn(C3CCCCC3)c(=O)c3c2c2ccccc2n3C)cc1`, for which the “activity change, negative = inhibition” value was -10.2% (inactive). On to `Cc1ccc(CCNC(=O)c2ccc(CNS(=O)(=O)c3ccc(C)cc3)cc2)cc1`, for which the “activity change, negative = inhibition” value was 11.2% (inactive). Still for that read-out and setting: for `COc1ccc(Cl)cc1NC(=O)CSc1nc2ccccc2c2nc(-c3ccccc3)nn12` the value was 11.3% (inactive); for `COc1cc2ccccc2cc1C(=O)Nc1cccc(-c2nc3ccccc3o2)c1`, -0.407% (inactive). As for `O=[N+]([O-])/C=C/c1ccc2c(ccn2Cc2ccccc2)c1`, the Potency is 20.7 µM (active).

In the case of `COc1cccc(CNC(=O)C(NS(=O)(=O)c2ccc3nc(C)sc3c2)C(C)C)c1` (configuration not stated), the “activity change, negative = inhibition” value was 2.39% (inactive). On the same count and under the same terms, for `CCc1ccc(C2C(C(=O)Nc3ccccc3)=C(C)Nc3c(C(=O)Nc4ccc(C)cc4)cnn32)cc1` (configuration not stated) the value was -18.3% (inactive); for `COc1cccc(NC(=O)C(=O)NCC(c2ccc3c(c2)OCO3)N2CCN(C)CC2)c1` (configuration not stated), 4.3% (inactive). The same measure, in the same setting: the same measure for `Cc1noc(/C=C/N(C)C)c1S(=O)(=O)N1CCCC(C(=O)Nc2cccc(F)c2)C1` (configuration not stated): 2.9% (inactive); for `Cc1nc2sc(C)c(C)n2c(=O)c1S(=O)(=O)NCCc1ccc(Cl)cc1`: 6.87% (inactive).

On to `Cc1ccc2nc(-c3ccc(C)c(NC(=O)Cc4ccccc4)c3)oc2c1`, for which the “activity change, negative = inhibition” value was 4.91% (inactive). On the same count and under the same terms, the same measure for `CCC1(C)CC(=O)c2c(ccc3oc(C(=O)Nc4ccc(C(C)=O)cc4)c(C)c23)O1` (configuration not stated): 15.7% (inactive). On the same count and under the same terms, for `N#Cc1nc(/C=C/c2ccc(F)cc2)oc1NCc1ccc(F)cc1` the value was -16.7% (inactive); for `O=C1N(Cc2ccccc2)c2ccc(Cl)cc2C1(O)c1c[nH]c2ccccc12` (configuration not stated), 7.28% (inactive); for `O=c1cc(CSc2ncn[nH]2)[nH]c2ccc(F)cc12`, 11.8% (inactive).

In the case of `CCOc1ccc(CNC(=O)Cn2cc3c(n2)-c2c(oc(C(=O)N4CCCC4)c2C)CC3)cc1`, the “activity change, negative = inhibition” value was -2.43% (inactive). Still for that read-out and setting: for `O=C(CCc1nc(CN2CCN(S(=O)(=O)c3ccc(F)cc3)CC2)no1)N1CCCCC1` the value was 1.03% (inactive); for `CCC(=O)N1CCc2cc(S(=O)(=O)NCCC(=O)Nc3cccc(C)c3C)ccc21`, 0% (inactive). Consider `CCCCc1nn2c(=O)cc(COC(=O)c3ccccc3NC(=O)C(C)(C)C)nc2s1`, for which the “activity change, negative = inhibition” value is -4.52% (inactive). The same measure, in the same setting: for `CCOc1ccc(Nc2nc3c(S(=O)(=O)c4cccc(Cl)c4)nnn3c3ccsc23)cc1` the value was 11.3% (inactive); for `CC(C)NC(=O)c1nn(-c2ccccc2F)nc1CO`, -6.1% (inactive); for `COc1ccccc1OCCCn1c(-c2ccc(Cl)cc2)nc2ccccc2c1=O`, -10.3% (inactive). On the same count and under the same terms, the same measure for `O=C(CSc1nnc(CNC(=O)c2ccccc2)n1-c1ccc(F)cc1)Nc1ccccc1F`: -2.52% (inactive). On the same count and under the same terms, the same measure for `O=c1[nH]cnc2c1c(-c1ccccc1)cn2-c1ccc(F)cc1`: -0.586% (inactive); for `COc1ccc(CNC(=O)CCc2c(C)nn(-c3ccc(N4CCCC4)nn3)c2C)cc1`: -5.82% (inactive). As to `COc1ccc(N2C(=O)CSC23C(=O)N(Cc2cccc(F)c2)c2ccccc23)cc1Cl` (configuration not stated), the “activity change, negative = inhibition” value is -7.21% (inactive). Regarding `CC1CCCCN1S(=O)(=O)c1ccc(F)c(C(=O)Nc2ccccc2C(F)(F)F)c1` (configuration not stated), the “activity change, negative = inhibition” value was -7.74% (inactive). Same read-out and setting: the same measure for `Cc1ccc(C(=O)Nc2ccc(C(=O)O)cc2)cc1S(=O)(=O)Nc1ccccc1`: 8.34% (inactive); for `CCCn1c2ccccc2c2cnn(CC(=O)N(CC)c3cc(C)ccc3C)c(=O)c21`: -8.48% (inactive). Consider `O=c1c(=O)n(Cc2c(F)cccc2Cl)ccn1Cc1ccccc1`, for which the “activity change, negative = inhibition” value is -0.719% (inactive).

Consider `CCOc1ccc(CNC(=O)c2ccc3c(c2)nnn3C2CCCC2)cc1`, for which the “activity change, negative = inhibition” value is -1.82% (inactive).
